Experimental data: PubChem BioAssay (NCATS)
Values joined by “and” are separate entries in the source; they are usually repeats but may differ in a detail not shown here. Equal entries are not always repeated. Records with an inconclusive call do not appear. A call without a number means that no potency is given here. Some compounds were tested as several samples or in several runs, with calls that do not always agree. A number with no mark means an inactive call. Active and inactive are the calls of the source. Calls follow the shape of the dose curve; as a rule, active = well fitted inhibition curve with a large enough effect; inconclusive = small, poorly fitted or top-dose-only effect; inactive = flat fitted curve, though single readings scatter.

What was measured:
[1] = system: CRL-7250; assay: Cytotoxic Profiling of Annotated Libraries Using Quantitative High-Throughput Screening (AID 1296008); conditions: Five cell lines viability, CellTiter-Glo ATP luminescence, 48-72 h; max response: hits give low values; also: potency is read from the fitted curve at half-maximal effect
Outline: (§1)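 Cells exposed to compounds for 48 or 72 hr at 37 degrees Celsius. Viability read as ATP-coupled luminescence with CellTiter-Glo after 10 min at room temperature.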

[2] = system: HEK293; assay: as above; conditions: Five cell lines viability, CellTiter-Glo ATP luminescence, 48-72 h; max response: hits give low values
Outline: as §1

[3] = system: HaCat; assay: as above; conditions: Five cell lines viability, CellTiter-Glo ATP luminescence, 48-72 h; max response: hits give low values
Outline: as §1

[4] = system: KB-3-1; assay: as above; conditions: Five cell lines viability, CellTiter-Glo ATP luminescence, 48-72 h; max response: hits give low values
Outline: as §1

[5] = system: NIH3T3; assay: as above; conditions: Five cell lines viability, CellTiter-Glo ATP luminescence, 48-72 h; max response: hits give low values
Outline: as §1

[6] = system: MCC-13; assay: qHTS assay to identify novel small-molecules to repurpose for Merkel cell carcinoma treatment (AID 1296009); conditions: MCC and control cell lines, CellTiter-Glo viability, 72 h; series mostly up to 46 µM
Outline: (§2)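 CellTiter-Glo luminescence after 72 hr compound exposure at 37 degree celsius gave cell viability. Libraries NPC and MIPE were run as 8- and 11-point dose responses; RLUs normalized to DMSO (negative) and no-cell (cytotoxicity) controls.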

[7] = system: MCC-26; assay: as above; conditions: MCC and control cell lines, CellTiter-Glo viability, 72 h; series mostly up to 46 µM
Outline: as §2

[8] = system: MKL-1; assay: as above; conditions: MCC and control cell lines, CellTiter-Glo viability, 72 h; series mostly up to 46 µM
Outline: as §2

[9] = system: HACAT; assay: as above; conditions: MCC and control cell lines, CellTiter-Glo viability, 72 h; at 44.8 µM (top of the series) unless noted
Outline: as §2

[10] = system: HEK293T; assay: as above; conditions: MCC and control cell lines, CellTiter-Glo viability, 72 h; at 44.8 µM (top of the series) unless noted
Outline: as §2
Also: nearly all actives have a fitted effect of over 60% in size.

Compound	max response [1]	max response [2]	max response [3]	max response [4]	outcome [4]	max response [5]	Potency [6]	Potency [7]	Potency [8]	outcome [1]	outcome [5]	outcome [2]	outcome [3]	outcome [9]	outcome [10]	Potency [4]	Potency [2]	activity change, negative = cytotoxicity [6]	activity change, negative = cytotoxicity [7]	activity change, negative = cytotoxicity [8]
CCCCN1CCCC[C@H]1C(=O)Nc1c(C)cccc1C	2.72% and -2.26%	-17.3% and -9.85%	-56.1%	2.43%	inactive	-0.105% and -0.406%	inactive	inactive	inactive	–	–	–	–	–	–	–	–	–	–	–
CCOc1nc2cccc(C(=O)O)c2n1Cc1ccc(-c2ccccc2-c2nn[nH]n2)cc1	-0.772%	-7.13% and 4.6%	-22.9% and -2.42%	–	–	4.21%	inactive	inactive	inactive	inactive	inactive	–	–	–	–	–	–	–	–	–
CCN(CC)CCNC(=O)c1cc(Cl)c(N)cc1OC	0.565%	-1.38%	1.24%	–	–	-2.52%	inactive	inactive	inactive	–	inactive	inactive	inactive	inactive	inactive	–	–	–	–	–
O=C(CCCN1CCN(c2ccccn2)CC1)c1ccc(F)cc1	-29%	-14.9%	-5.51% and 4.13%	7.83% and 2.47%	–	-7% and 0.386%	inactive	inactive	inactive	inactive	–	–	–	–	–	–	–	–	–	–
CCCCOc1cc(C(=O)OCCN(CC)CC)ccc1N	-0.166%	-17.2% and -4.15%	1.81%	6.85%	–	–	inactive	inactive	inactive	inactive	inactive	–	inactive	inactive	–	4.95 µM (active)	–	–	–	–
CCCCc1ncc(/C=C(\Cc2cccs2)C(=O)O)n1Cc1ccc(C(=O)O)cc1	0.696%	1.61% and 1.3%	-8.96%	-5.45% and 6.97%	–	-1.7%	inactive	inactive	inactive	inactive	–	–	–	–	–	–	–	–	–	–
Cc1cc(C(C#N)c2ccc(Cl)cc2)c(Cl)cc1NC(=O)c1cc(I)cc(I)c1O (stereo not drawn)	-2.5%	-12.9%	-17.7%	–	inactive	-5.52%	inactive	inactive	inactive	inactive	inactive	–	inactive	inactive	–	–	23.7 µM (active)	–	–	–
N[C@@H](CSSC[C@H](N)C(=O)O)C(=O)O	–	–	–	4.84%	–	0.783%	–	–	–	inactive	–	inactive	inactive	inactive [at 0.588 µM]	inactive [at 0.588 µM]	–	–	4.94% [at 0.597 µM]	1% [at 0.597 µM]	8.58% [at 0.597 µM]
CC1(C)[C@@H]2CC[C@@]1(C)C(=O)C2	–	–	–	-13.1%	–	-6.56%	inactive	inactive	inactive	inactive	–	inactive	inactive	inactive	inactive	–	–	–	–	–
O=C(O)CC(O)C(=O)O (stereo not drawn)	-10.5%	–	–	15.7%	–	4.82%	inactive	inactive	inactive	–	–	inactive	inactive	inactive	inactive	–	–	–	–	–
Cc1c(Cl)cccc1Nc1ccccc1C(=O)O	–	–	–	-2.57%	–	–	inactive	inactive	inactive	inactive	inactive	inactive	inactive	inactive	inactive	–	–	–	–	–
Nc1ccc(S(=O)(=O)Nc2ccccc2)cc1	–	–	–	8.52%	–	3.32%	inactive	inactive	inactive	inactive	–	inactive	inactive	inactive	inactive	–	–	–	–	–
Cc1ncc([N+](=O)[O-])n1CC(O)CCl (stereo not drawn)	0.168%	–	–	18%	–	-5.9%	inactive	inactive	inactive	–	–	inactive	inactive	inactive	inactive	–	–	–	–	–
N[C@H]1C(O)O[C@H](CO)[C@@H](O)[C@@H]1O (stereo partly drawn)	-7.05%	–	–	2.62%	–	-13.4%	inactive	inactive	inactive	–	–	inactive	inactive	inactive	inactive	–	–	–	–	–
Cn1cc[nH]c1=S	4.5%	–	–	10.2%	–	–	inactive	inactive	inactive	–	inactive	inactive	inactive	inactive	inactive	–	–	–	–	–
[O-][n+]1cccc(CO)c1	-1.91%	–	–	4.61%	–	–	inactive	inactive	inactive	–	inactive	inactive	inactive	inactive	inactive	–	–	–	–	–
CN(C)CCN(Cc1ccccc1)c1ccccn1	–	–	–	-7.24%	–	0.397%	inactive	inactive	inactive	inactive	–	inactive	inactive	inactive	inactive	–	–	–	–	–

Compound	max response [1]	max response [2]	max response [3]	max response [4]	outcome [4]	max response [5]	Potency [6]	Potency [7]	Potency [8]	outcome [1]	outcome [5]	outcome [2]	outcome [3]	outcome [9]	outcome [10]	Potency [4]	Potency [2]	activity change, negative = cytotoxicity [6]	activity change, negative = cytotoxicity [7]	activity change, negative = cytotoxicity [8]
Cc1ncc(COP(=O)(O)O)c(C=O)c1O	2.82%	–	–	-1.97%	–	3.84%	inactive	inactive	inactive	–	–	inactive	inactive	inactive	inactive	–	–	–	–	–
O=C1OC(OC(=O)c2cccnc2Nc2cccc(C(F)(F)F)c2)c2ccccc21 (stereo not drawn)	1.85%	–	–	7.28%	–	-3.9%	inactive	inactive	inactive	–	–	inactive	inactive	inactive	inactive	–	–	–	–	–
OCC(CO)N[C@H]1C[C@](O)(CO)[C@@H](O)[C@H](O)[C@H]1O	-4.94%	–	–	-14.4%	–	3.34%	inactive	inactive	inactive	–	–	inactive	inactive	inactive	inactive	–	–	–	–	–
CC[C@@]1(c2ccccc2)NC(=O)N(C)C1=O	-4%	–	–	31.6%	–	1.13%	inactive	inactive	inactive	–	–	inactive	inactive	inactive	inactive	–	–	–	–	–
O=c1cc[nH]c(=S)[nH]1	1.22%	–	–	-6.83%	–	-2.25%	inactive	inactive	inactive	–	–	inactive	inactive	inactive	inactive	–	–	–	–	–
O=C(O)[C@H](O)c1ccccc1	-7.55%	–	–	5.08%	–	–	inactive	inactive	inactive	–	inactive	inactive	inactive	inactive	inactive	–	–	–	–	–
CN(C)CCCO[C@@H]1[C@H]2OC(C)(C)O[C@H]2O[C@@H]1C(O)CO (stereo partly drawn)	-6.03%	–	–	3.47%	–	-0.499%	inactive	inactive	inactive	–	–	inactive	inactive	inactive	inactive	–	–	–	–	–
C=CCn1c(=O)n([C@@H]2O[C@H](CO)[C@@H](O)[C@H]2O)c2nc(N)[nH]c(=O)c21	-6.63%	–	–	17%	–	4.38%	inactive	inactive	inactive	–	–	inactive	inactive	inactive	inactive	–	–	–	–	–
O=S(=O)(O)NC1CCCCC1	-7.57%	–	–	-17.7%	–	1.01%	inactive	inactive	inactive	–	–	inactive	inactive	inactive	inactive	–	–	–	–	–
COC(=O)[C@H]1[C@H]2C[C@@H]3c4[nH]c5cc(OC)ccc5c4CCN3C[C@H]2C[C@@H](OC(=O)COc2ccc(OC)cc2)[C@@H]1OC	-0.18%	–	–	0.718%	–	–	inactive	inactive	inactive	–	inactive	inactive	inactive	inactive	inactive	–	–	–	–	–
C/C(=C(\CCOP(=O)(O)O)SC(=O)c1ccccc1)N(C=O)Cc1cnc(C)nc1N	-3.12%	–	–	9.44%	–	–	–	–	–	–	inactive	inactive	inactive	inactive [at 4.96 µM]	inactive [at 4.96 µM]	–	–	-6.17% [at 4.84 µM]	20.3% [at 4.84 µM]	2.11% [at 4.84 µM]
COc1cc2[nH]c(=O)[nH]c(=O)c2cc1OC	–	–	–	35.7%	–	2.37%	inactive	inactive	inactive	inactive	–	inactive	inactive	inactive	inactive	–	–	–	–	–
CCCCCCCCCCCCCCCCCCOCC(O)CO (stereo not drawn)	–	–	–	4.03%	–	4.13%	inactive	inactive	inactive	inactive	–	inactive	inactive	inactive	inactive	–	–	–	–	–
NC(=O)NC(=O)Cc1ccccc1	3.98%	–	–	5.24%	–	3.84%	inactive	inactive	inactive	–	–	inactive	inactive	inactive	inactive	–	–	–	–	–
C[C@@H](O)[C@H](N)C(=O)O	-2.34%	–	–	1.86%	–	-1.06%	inactive	inactive	inactive	–	–	inactive	inactive	inactive [at 17.4 µM]	inactive [at 17.4 µM]	–	–	–	–	–
O=C1O[C@H]([C@@H](O)CO)C(O)=C1O	0.399%	–	–	-6.89% and 6.42%	–	–	inactive	inactive	inactive	–	inactive	inactive	inactive	inactive	inactive	–	–	–	–	–
